“And” between values parts separate entries of the source, which are not always exact repeats. Equal entries are not always repeated. About 2,000 (36%) of roughly 5,500 compounds were called active. Another 18% or so got no clear call; they are omitted. Rule as the data show it: active = normalized growth mostly below about 0.91 (no sharp cut-off); inconclusive = no clear call, values can overlap the other calls; inactive = mostly above about 0.92. The list shows a part of the results.
Assay: chemical genetic growth profiling, strain panel (AID 1159580);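 also: tested at 20 µM; growth read once vehicle control cultures reached saturation at 30 °C; 1 = growth at the plate median or of vehicle wells; lower values mean less growth of the strain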
Settings: S. cerevisiae deletion strains, growth OD

Measured: normalized growth

CC1(C)C2CC(=O)[C@]3(C)C(CC[C@@]4(C)[C@H](c5ccoc5)OC(=O)C5OC543)[C@@]2(C)[C@@H](O)C[C@H]1O (stereo not given in full)
inactive: locus YAL021C, strain ccr4, hits give low values 0.987 | locus YAL026C, strain drs2, hits give low values 1.01 | locus YAL030W, strain snc1, hits give low values 1 | locus YBL061C, strain skt5, hits give low values 1.01 | locus YBR009C, strain hhf1, hits give low values 1.02 | locus YBR021W, strain FUR4, hits give low values 1 | locus YBR023C, strain chs3, hits give low values 1.01 | locus YBR171W, strain sec66, hits give low values 1.03 | locus YBR229C, strain ROT2, hits give low values 1.01 | locus YBR231C, strain swc5, hits give low values 1.01 | locus YBR279W, strain paf1, hits give low values 1 | locus YCL011C, strain gbp2, hits give low values 1.01 | locus YCL016C, strain dcc1, hits give low values 1.01 | locus YCL029C, strain bik1, hits give low values 1.02 | locus YCL069W, strain vba3, hits give low values 1.02 | locus YCR088W, strain abp1, hits give low values 1.01 | locus YDL005C, strain med2, hits give low values 1 | locus YDL035C, strain GPR1, hits give low values 1.08 | locus YDL040C, strain nat1, hits give low values 1 | locus YDL074C, strain BRE1, hits give low values 1.09 | locus YDL101C, strain DUN1, hits give low values 1.02 | locus YDL134C, strain PPH21, hits give low values 1.04 | locus YDL185W, strain tfp1, hits give low values 0.996 | locus YDL192W, strain arf1, hits give low values 1.01 | locus YDR001C, strain nth1, hits give low values 1 | locus YDR069C, strain doa4, hits give low values 0.995 | locus YDR101C, strain arx1, hits give low values 0.98 | locus YDR137W, strain rgp1, hits give low values 1.02 | locus YDR159W, strain sac3, hits give low values 1.03 | locus YDR162C, strain NBP2, hits give low values 1.05 | locus YDR195W, strain ref2 0.968 | locus YDR297W, strain sur2, hits give low values 1.01 | locus YDR318W, strain mcm21, hits give low values 1 | locus YDR334W, strain swr1, hits give low values 1 | locus YDR335W, strain msn5, hits give low values 1.01 | locus YDR388W, hits give low values 0.976 | locus YDR392W, strain spt3, hits give low values 1.01 | locus YDR502C, strain sam2, hits give low values 1.01 | locus YEL003W, strain gim4, hits give low values 1.01 | locus YEL037C, strain rad23, hits give low values 1 | locus YEL061C, strain CIN8 (second series), hits give low values 0.994 | locus YER015W, strain faa2, hits give low values 0.997 | locus YER016W, strain bim1, hits give low values 1.01 | locus YER110C, hits give low values 0.988 | locus YER111C, strain swi4, hits give low values 1.01 | locus YER155C, strain BEM2 (second series), hits give low values 1.02 | locus YER155C, strain BEM2, hits give low values 1 | locus YER167W, strain BCK2, hits give low values 1.01 | locus YFR010W, strain ubp6, hits give low values 0.994 | locus YGL078C, strain dbp3, hits give low values 0.987 | locus YGL086W, strain mad1, hits give low values 1 | locus YGL167C, strain pmr1, hits give low values 1 | locus YGL173C, strain kem1, hits give low values 1.01 | locus YGL227W, strain vid30, hits give low values 1.03 | locus YGL240W, strain doc1, hits give low values 1.01 | locus YGL248W, strain PDE1, hits give low values 1.06 | locus YGL253W, strain hxk2, hits give low values 1 | locus YGR078C, strain PAC10, hits give low values 1.05 | locus YGR135W, strain pre9, hits give low values 1 | locus YGR252W, strain gcn5, hits give low values 0.913 | locus YHR013C, strain ard1, hits give low values 1.02 | locus YHR027C, strain rpn1, hits give low values 0.985 | locus YHR030C, strain SLT2, hits give low values 1.02 and 1.04 | locus YHR079C, strain IRE1 (second series), hits give low values 0.985 | locus YHR079C, strain IRE1, hits give low values 1.03 | locus YHR094C, strain hxt1, hits give low values 0.982 | locus YHR129C, strain ARP1, hits give low values 1.03 | locus YHR142W, strain chs7, hits give low values 0.989 | locus YHR200W, strain rpn10, hits give low values 0.996 | locus YIL066C, strain RNR3, hits give low values 1.02 | locus YIL073C, strain SPO22, hits give low values 1.12 | locus YIL125W, strain kgd1, hits give low values 0.992 | locus YIR030C, strain dcg1, hits give low values 0.985 | locus YJL092W, strain hpr5, hits give low values 1 | locus YJL095W, strain BCK1 (second series), hits give low values 1.02 | locus YJL095W, strain BCK1, hits give low values 1.07 and 1.01 | locus YJL115W, strain asf1, hits give low values 0.999 | locus YJL129C, strain trk1, hits give low values 1.02 | locus YJL134W, strain LCB3, hits give low values 1.01 | locus YJL154C, strain vps35, hits give low values 0.999 | locus YJL164C, strain tpk1, hits give low values 1.01 | locus YJL166W, strain qcr8, hits give low values 1.01 | locus YJL168C, strain set2, hits give low values 1 | locus YJL187C, strain SWE1 (second series), hits give low values 1.03 | locus YJL187C, strain SWE1, hits give low values 1.01 | locus YJR066W, strain TOR1, hits give low values 0.964 | locus YKL009W, strain mrt4, hits give low values 0.998 | locus YKL068W, hits give low values 0.984 | locus YKL085W, strain MDH1 (second series), hits give low values 0.989 | locus YKL085W, strain MDH1, hits give low values 0.989 | locus YKL160W, strain elf1, hits give low values 1.02 | locus YKL190W, strain CNB1, hits give low values 1.01 | locus YKR001C, strain vps1, hits give low values 0.997 | locus YKR026C, strain gcn3, hits give low values 1.01 | locus YKR091W, strain srl3, hits give low values 1.01 | locus YLL001W, strain dnm1, hits give low values 0.999 | locus YLL026W, hits give low values 1 | locus YLL041C, strain sdh2, hits give low values 0.997 | locus YLR027C, strain aat2, hits give low values 1.01 | locus YLR039C, strain RIC1, hits give low values 1.17 | locus YLR058C, strain SHM2, hits give low values 1.03 | locus YLR102C, strain apc9, hits give low values 0.989 | locus YLR113W, strain HOG1, hits give low values 0.988 | locus YLR221C, strain rsa3, hits give low values 1.01 | locus YLR258W, strain gsy2, hits give low values 1.01 | locus YLR262C, strain YPT6 (second series), hits give low values 1.01 | locus YLR268W, strain sec22, hits give low values 1.02 | locus YLR320W, strain mms22, hits give low values 1 | locus YLR342W, strain FKS1 (second series), hits give low values 1.04 | locus YLR342W, strain FKS1, hits give low values 1.02 | locus YLR357W, strain rsc2, hits give low values 1.01 | locus YLR370C, strain arc18, hits give low values 0.996 | locus YLR371W, strain rom2, hits give low values 0.992 | locus YLR384C, strain iki3, hits give low values 0.99 | locus YLR418C, strain cdc73, hits give low values 0.974 | locus YML016C, strain PPZ1, hits give low values 1.01 | locus YML032C, strain rad52, hits give low values 0.986 | locus YML120C, strain ndi1, hits give low values 1.01 | locus YML124C, strain tub3, hits give low values 0.992 | locus YMR058W, strain fet3, hits give low values 1 | locus YMR078C, strain ctf18, hits give low values 0.988 | locus YMR125W, strain sto1, hits give low values 1.01 | locus YMR129W, hits give low values 1 | locus YMR205C, strain PFK2, hits give low values 1.03 | locus YMR223W, strain ubp8, hits give low values 0.985 | locus YMR231W, strain pep5, hits give low values 1.01 | locus YMR263W, strain SAP30, hits give low values 1.01 | locus YMR307W, strain GAS1, hits give low values 1.15 | locus YNL067W, strain RPL9B, hits give low values 1.02 | locus YNL071W, strain lat1, hits give low values 1 | locus YNL153C, strain GIM3, hits give low values 1.06 | locus YNL183C, strain NPR1, hits give low values 0.967 | locus YNL209W, strain ssb2, hits give low values 0.997 | locus YNL233W, strain BNI4, hits give low values 1.06 | locus YNL248C, strain rpa49, hits give low values 1 | locus YNL250W, strain rad50, hits give low values 1.03 | locus YNL271C, strain bni1, hits give low values 0.968 | locus YNL298W, strain CLA4, hits give low values 0.991 | locus YNL307C, strain MCK1, hits give low values 0.987 | locus YNL322C, strain KRE1 (second series), hits give low values 1.03 | locus YNR049C, strain mso1, hits give low values 0.997 | locus YNR052C, strain pop2, hits give low values 0.975 | locus YOL012C, strain htz1 1.54 | locus YOL147C, strain pex11, hits give low values 0.982 | locus YOR001W, strain rrp6, hits give low values 1.01 | locus YOR061W, strain CKA2, hits give low values 1.01 | locus YOR069W, strain VPS5, hits give low values 1.01 | locus YOR070C, strain gyp1, hits give low values 1 | locus YOR080W, strain dia2, hits give low values 0.999 | locus YOR083W, strain WHI5, hits give low values 1.02 | locus YOR106W, strain vam3, hits give low values 1.01 | locus YOR136W, strain idh2, hits give low values 0.986 | locus YOR144C, strain elg1, hits give low values 0.979 | locus YOR184W, strain ser1, hits give low values 1.01 | locus YOR231W, strain MKK1, hits give low values 1.03 | locus YOR265W, strain rbl2, hits give low values 0.983 | locus YOR270C, strain vph1, hits give low values 0.904 | locus YOR290C, strain snf2, hits give low values 1.02 | locus YOR316C, strain cot1, hits give low values 0.979 | locus YPL051W, strain arl3, hits give low values 0.994 | locus YPL078C, strain atp4, hits give low values 1.03 | locus YPL106C, strain sse1, hits give low values 1.02 | locus YPL240C, strain hsp82, hits give low values 1 | locus YPL241C, strain CIN2, hits give low values 1.02 | locus YPL256C, strain CLN2, hits give low values 1.03 | locus YPR119W, strain clb2, hits give low values 0.978 | locus YPR141C, strain kar3, hits give low values 0.99 | locus YPR163C, strain tif3, hits give low values 0.997 | locus YPR167C, strain met16, hits give low values 1 | strain wtn01, hits give low values 1
